Source: ChEMBL document CHEMBL3988442, “University of Dundee, Small-Polar-MMV Screening Library” (2021)
In all, about 48,000 compounds went through this assay and about 13,000 (27%) showed an effect of 50% or more. The list shows a part of the results.

Each compound was assayed on Wolbachia pipientis (assay: Anti-Wolbachia Cell-Based Screen). Conditions: 5 µM.
Assay type: functional
Parameters: scale not given: in the data most compounds retested in dose-response had high values

SMILES	Percent Effect [%]
CC(=O)N(C)Cc1ncn2c1CN(C(=O)C1CCCO1)CCC2 (centres undefined)	106.4
O=S1(=O)NC2(CCCN(Cc3ccc(Cl)cc3)C2)COc2ccccc21 (centres undefined)	134.9
Cc1cc(C)c2c(c1)C(NC(=O)CSCC(N)=O)CCO2 (centres undefined)	-11.46
CC(C)N1CCc2onc(Cn3cccc3)c2C1.O=C(O)C(F)(F)F	-0.5475
CCn1ncnc1CN1CCC(CNC(=O)c2cccc(C)c2)C1 (centres undefined)	94.27
CCC(CO)N(Cc1ccccn1)C(=O)c1ccc(F)c(F)c1 (centres undefined)	-4.122
CCCSCC(=O)N1CCCC(CO)(CCC)C1 (centres undefined)	120.7
CCOc1cccc(COC(=O)c2cscn2)n1	-4.907
c1ccc(-c2noc(CN3CCc4cncnc4C3)n2)nc1	12.32
Cc1nc(CN)cc(N2CCC(O)(c3ccc(Cl)cc3)CC2)n1	-14.21
CC(=O)N1CCCC2(CCN(Cc3ccc(Cl)c(C(F)(F)F)c3)C2)C1 (centres undefined)	13.59
COc1cccc(CC(=O)N2CCC(O)(C(F)(F)F)C2)c1 (centres undefined)	-3.145
Cc1cnc(NCC(C)(C)N2CCN(C)CC2)nc1	-0.3057
Cc1nc(C)n(CC2CCCN(Cc3nc(C)c(C)o3)C2)n1 (centres undefined)	2.327
COCCN(Cc1ccoc1)C(=O)c1cccnc1SC	9.468
c1nc(CCNc2nc(C3CC3)nc3c2CCNCC3)c[nH]1	9.275
CN(Cc1ccco1)C(=O)NCc1nnc2n1CCC2	1.808
COc1nn(C)c2c1CCCN(C(=O)c1cccc3cccnc13)C2.O=C(O)C(F)(F)F	97.34
Cc1noc(C)c1-c1nc(C2CCCN(C(=O)C(C)C)C2)ccc1CO (centres undefined)	110.5
Cc1nc(CSc2nc(=O)ccn2C(C)C)cs1	-10.57
CC(C)C(=O)N1CCc2c(CN(C)Cc3ccco3)cncc2C1.Cl.Cl	107
CC(=O)N1CCCN(CCCc2ccccc2)CC1	-14.81
CSc1nccc(N2CCC(=O)N(CC3CC3)C(C(C)C)C2)n1 (centres undefined)	8.272
Cc1nn(C)c(C)c1C(=O)NC(C)CC(=O)c1cccs1 (centres undefined)	89.66
Cn1cc(Br)cc1C(=O)NCC(C)(O)c1ccsc1 (centres undefined)	-10.72
COc1cccc2c1OCC(C(=O)N1Cc3ccccc3C1)C2 (centres undefined)	-46.74

SMILES	Percent Effect [%]
Cc1nnc(CN(C)C(=O)C(CC(C)C)N2CCCCC2=O)n1C (centres undefined)	-1.247
Cc1cccc(N2CCOCC3(C2)CN(c2ccccc2)C(=O)CO3)n1.O=C(O)C(F)(F)F (centres undefined)	109.1
Cc1n[nH]c(C)c1C1CCCN1C(=O)CNC(=O)C(C)(C)C (centres undefined)	1.097
Cl.NCC(=O)N1CCCC1c1nccnc1Nc1ncccn1 (centres undefined)	117.8
CC(C)(C)C(=O)NCc1cnn2ccccc12	-7.626
CCn1cc(NC(=O)NCc2ccc3c(c2)OCO3)cn1	135.2
CCC(Nc1nc(C)nc2onc(C)c12)c1cccs1 (centres undefined)	84.62
Cc1cnc(-c2cccc(-c3ccn(CCCO)n3)c2)nc1N(C)C	89.78
Cc1ccc(C)c(CN2CCCn3nc(CNS(C)(=O)=O)cc3C2)c1	-10.08
CC(=O)N1CCc2ccccc2C1CC(=O)NCc1nnc(C)o1 (centres undefined)	-6.807
C1CCC(CN2Cc3nnn(CC4CC4)c3C(COCC3CC3)C2)C1.O=C(O)C(F)(F)F (centres undefined)	107.6
CCc1nc(C2CCCN2C(=O)c2cc(C3CC3)[nH]n2)no1 (centres undefined)	-2.923
CCc1nnsc1C(=O)N1CCCN(Cc2ccc(F)cc2)CC1	12.06
COCCN1CCN(CC(=O)N(C)Cc2ccccc2)CC1C (centres undefined)	2.857
Cc1cccc(N2CCC3(CCCN3Cc3cnn(C)c3C)CC2)n1	9.163
COCCNc1nc2c(c(NCCc3cccs3)n1)CCNCC2	23.06
CCCC(O)CN1CCC(=O)N(CCOC)Cc2cc3c(cc21)OCO3 (centres undefined)	110.9
Cc1nn(C)c2nc(N3CCN(Cc4nccn4C)CC3)sc12	103.8
CCc1noc(CN2CCC(C(=O)Nc3cnn(CC)c3)CC2)n1	82.9
CN(C)CCn1nc(C2CCN(S(=O)(=O)N(C)C)C2)c2cccnc21 (centres undefined)	111.8
CNC(=O)CCc1cc(C)nc(C2CCN(C3CCCCC3)CC2)c1	132.7
CCc1cccc(C)c1NC(=O)C1CC(=O)N(Cc2ccccn2)C1 (centres undefined)	16.74
Cc1nc(CN(C)Cc2nc(-c3ccncc3)no2)co1	-11.37
Cc1ccc(C2CN(Cc3cnc(-c4ccccn4)s3)CCO2)o1 (centres undefined)	1.384
COCCN1CCC2(CC1)COc1ccccc1S(=O)(=O)N(C)C2	110
O=C(NCC1CCN(CCc2ccccc2)C1)c1c(F)cccc1F (centres undefined)	-12.95

SMILES	Percent Effect [%]
Cn1nc2c(cc1=O)CN(Cc1nc(C(C)(C)C)no1)CC2	5.069
CC(=O)c1ccc(-c2cnn(CC(=O)Nc3ccnn3C)c2)nc1	-6.817
O=S(=O)(c1ccc(F)cc1)N1CCCn2cnc(CN3CCCC3)c2C1	-4.272
CCc1nc2c(NCC3COc4ccccc4C3)ncnc2o1 (centres undefined)	-41.62
CN(Cc1cccc2ncccc12)C(=O)CCC(F)(F)F	-3.963
Cc1nn(C)c(C)c1NC(=O)CNC(c1ccccc1)C1CCCC1 (centres undefined)	-3.756
Clc1ccccc1OC1CN(CC2CCOC2)C1 (centres undefined)	-8.991
COc1ccccc1CN(Cc1cccs1)S(=O)(=O)N(C)C(C)C	-8.287
CC1CS(=O)(=O)CCN1Cc1ccccc1N(C)C (centres undefined)	-2.207
CCn1cc(NC(=O)NCC(C)O)cn1 (centres undefined)	-13.78
CC(=O)c1cccc(NC(=O)Cn2nc(-c3cccs3)oc2=O)c1	114.8
O=S(=O)(CCO)Cc1ccc(OC(F)F)cc1	-13.52
Cc1ccccc1CN1CCCN(C2CCOC2=O)CC1 (centres undefined)	1.458
Cc1oc(CNC(=O)Cc2ccccc2Cl)cc1C(=O)O	-14.11
CN(C)S(=O)(=O)c1ccc(CN2CCC(C(N)=O)CC2)o1	-3.214
CN(C)S(=O)(=O)N1C[C@@H]2CC[C@H](C1)N(C/C=C/c1ccc(F)cc1)C2	19.59
Cc1cc(OCC(=O)N2CCCC(c3noc(C)n3)C2)no1 (centres undefined)	0.3444
Cc1ccc2[nH]c(CN(C)Cc3ccccc3C(=O)O)nc2c1	-3.287
COCCNC(=O)C1CN(Cc2csc(C)n2)Cc2ccnn2C1.O=C(O)C(F)(F)F (centres undefined)	0
Cc1cc(NC(=O)CN2CCn3c(nnc3-c3ccccc3)C2)no1	6.417
Cc1occc1C(=O)N1CCn2cnc(COCC3CC3)c2C1	-3.111
Cc1nccc(CNC(=O)N2CCN(Cc3ccccc3)C[C@H]2C)n1	-2.521
CC(=O)N(C)CC(=O)NC(CC(C)C)c1cccs1 (centres undefined)	5.598
COc1cc(C)c(CNC(C)c2csc(C3CC3)n2)cc1OC (centres undefined)	30.24
CC(C)(NC(=O)NCc1cccc(Br)c1)C(=O)O	23.95
CCN1CCN(C(=O)c2cccc(CN3CCOCC3)c2)CC1	97.52

SMILES	Percent Effect [%]
Cn1nc(C2CCCN(Cc3ccsc3)C2)c2nccnc21 (centres undefined)	-5.788
OC1(CNc2ccc(Br)cn2)CCC1	-10.9
CCOc1cc(/C=C/c2ncc(C(=O)O)s2)ccc1O	7.127
O=C(NCCC(=O)N1CCCc2ccccc21)c1c(O)cc(F)cc1F	3.729
Cc1cccc(-n2nc(CC(C)C)nc2CCC(=O)N(C)C)c1	1.155
Cc1nc2cc(OCc3nc(C(=O)NC(C)(CO)CO)co3)ccc2s1	17.49
Cc1noc(C)c1CN1CCc2nn(C(C)C)c(=O)cc2C1	-7.391
Cn1cc(C(=O)CC2CCCN2C(=O)c2ccncc2F)cn1 (centres undefined)	96.19
Cc1nnc(N2C[C@H]3OCC[C@H]3[C@H](C(=O)NCC3CC3)C2)s1.O=C(O)C(F)(F)F	-6.656
CN(C(=O)CC1=CCCCC1)C1CCCN(CCc2ccccc2)C1 (centres undefined)	7.677
O=C(c1ccsc1)N1CCc2c(nc(-c3ccncc3)[nH]c2=O)C1	-0.2016
Cn1nnc2c1CCN(CC1CC1)C2COCC1CC1.O=C(O)C(F)(F)F (centres undefined)	12.72
Cc1cc(C)nc(NCc2nnc3n2CCCCC3)n1	-1.015
CCN(C)CC1CCN(S(=O)(=O)c2cc(C)c(F)cc2Cl)C1 (centres undefined)	6.524
Cc1ccc(NC(=O)N2CCC(NC(=O)c3ccc(C)o3)CC2)cc1	-6.266
COCCNc1ccc(CC2CCCN(C3CCOCC3)C2)nn1 (centres undefined)	121.9
COc1ccc2c(c1)CCCN2C(=O)c1cccc(N(C)C)c1	-8.665
COc1cc(F)ccc1-c1cc(N)ccn1	-8.193
O=C(CSCC1CC1)N1CCCN(Cc2ccc(F)cc2)CC1	113.6
Cc1c(NC(=O)NCC(C)N2CCOCC2)cccc1OC(F)F (centres undefined)	-9.929
CCN1CCN(C2CCN(Cc3nnc(C(C)C)o3)CC2)C1=O	147.9
CNC(=O)CCNC(=O)c1cc(Br)c2c(c1)OCCO2	13.5
Cn1c(SCc2noc(C(C)(C)C)n2)nnc1C1CCS(=O)(=O)C1 (centres undefined)	11.73
COc1cc(CN2C[C@@H]3CNC(=O)[C@H](C)[C@@H]3C2)cc(OC)c1	103.5
O=C(CCn1cccn1)NCCOc1ccc2c(c1)OCO2	104.8
CC(C)Nc1nc2c(s1)C(=O)CN(C(=O)NCCc1ccccc1)C2	113.9
